A number with no mark means an inactive call. Records with an inconclusive call do not appear. Active and inactive are the calls of the source. Unless noted, the call rests on the fitted dose curve; in most records, active means well fitted curve in the direction sought with a large enough effect; inconclusive means small, poorly fitted or top-dose-only effect, or another doubt; inactive means no such curve, though single readings can be large; an effect the other way counts as inactive or inconclusive.

The record followed here is PubChem BioAssay (NCATS).

A short description of test [1]: Stat Signaling Pathway (AID 446; active means well fitted curve in either direction with a large enough effect, not every such curve was filed as active;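 further: ME-180 cervical cancer cells given 40 pM IL-6 alongside compound; SIE-controlled beta-lactamase reporter measured as 460/530 nm FRET emission ratio; on the % scale 0 is the no-effect control and ±100 the full control effect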). The essentials:
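FRET read-out (405 nm excitation, 460/530 nm emission) of a beta-lactamase reporter under a STAT-inducible element in ME-180 cervical carcinoma cells. Cells with compound receive 40 pM IL-6 for 5 h. Values are normalised to AC90 stimulation and AC90 JAK-inhibitor controls.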

Test [2] addresses Glucocorticoid receptor (Homo sapiens) (UniProt P04150). The test can be described thus: GR-GFP Redistribution (AID 450;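 active means compounds whose dose series gives a full or clear partial fitted curve of increased nuclear translocation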; further: potency means the concentration at half of the fitted maximal effect). As to conditions: U2OS GR-GFP nuclear translocation, laser cytometry, 2 h.
Test [3] has the same target. The test can be described thus: GR-EFC Redistribution (AID 451; calls by dose curve; further: potency means the concentration at half of the fitted maximal effect). As to conditions: CHO-K1 GR-EFC translocation, beta-gal luminescence, 2 h. The essentials: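 Translocation of GR-ED fusion to nuclear EA restores b-gal, read by luminescence after 1 h room-temperature detection. Engineered CHO-K1 biosensor cells, 1,000/well, exposed 2 h at 37 C to titrations up to 46 uM final.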

The target of test [4] is Mitogen-activated protein kinase 10 (Mus musculus) (UniProt Q61831). The test can be described thus: JNK3 AlphaScreen Assay (AID 530; active means well fitted curve in either direction with a large enough effect, not every such curve was filed as active;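 further: kinase came from lysate of stimulated human HepG2 cells; signal reports phosphorylation of biotinylated GST-cJun 1-79 at Ser73 with 10 µM ATP; series mostly up to about 57 µM; on the % scale 0 is the no-effect control and ±100 the full control effect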). The gist of the method:
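qHTS titrations with 15 min compound pre-incubation before adding ATP (10 uM final). Read-out: AlphaScreen of Ser73-phosphorylated biotin-GST-cJun using HepG2 lysate JNK3 activated by IL-1β and TNFα.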

Test [5] deals with 3',5'-cyclic-AMP phosphodiesterase 4B (Homo sapiens) (UniProt Q07343). The test can be described thus: qHTS Assay for Inhibitors of PDE-IV (AID 607; active means well fitted activation curve with a large enough effect in the main read-out, with a control signal flat, not every such curve was filed as active; further: % of control where 0% means no effect). The essentials: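 Cell-based read-out of cAMP via a modified cyclic nucleotide-gated channel and membrane potential dye (535/590 nm) in HEK293 cells expressing PDE4 endogenously. Compounds tested up to 22.9 uM final; 100 uM RO 20-1724 reference.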

For test [6], the target named is Guanine nucleotide-binding protein G(i) subunit alpha-1 (Homo sapiens) (UniProt P63096). The test can be described thus: qHTS Assay for Inhibitors of RGS12 GoLoco Motif Activity (Green Fluorophore) (AID 879).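 Further: 0% = labeled peptide with Gαi1 and full inhibition = labeled peptide alone without protein; negative values mean loss of peptide binding seen as reduced polarization.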 The essentials:
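A drop in FITC polarization marked displacement of the FITC-tagged RGS12 GoLoco peptide (10 nM) from Gαi1 (50 nM). Compounds were incubated 10 min at room temperature in Tris pH 7.5 buffer containing 150 mM NaCl, 0.1 mM GDP and 0.05% NP40; unlabeled peptide titration served as control.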

A short description of test [7]: qHTS Assay for Identification of Small Molecule Antagonists for Thrombopoietin (TPO) Signaling Pathway (AID 918). Further: potency means the concentration at half of the fitted maximal effect; nearly all actives have a fitted effect of over 60% in size. Conditions: TPO-dependent cell signaling reporter, antagonist mode. The gist of the method: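 Inhibitors of TPO signaling are sought by stimulating IL-3-starved murine Ba/F3 cells (human TPO receptor, Glycoprotein IIb-driven luciferase) with TPO at its EC50 of 26 pM alongside compound. After 24 hrs at 37 C, reporter luminescence is measured.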

Test [8] deals with Muscarinic acetylcholine receptor M1 (Rattus norvegicus) (UniProt P08482). Put plainly: qHTS Assay for Antagonists of Acetylcholine Muscarinic M1 Receptor: Measurement of IP-One Response (AID 944). Further: nearly all actives have a fitted effect of over 75% in size. The gist of the method: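 Antagonist mode with rat M1 receptor transfected into CHO cells. Compound is added first for 10 min, carbachol at its EC80 follows for 30 min, and lysis reagents then allow TR-FRET detection of accumulated IP1.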
Sequence of Muscarinic acetylcholine receptor M1 (Rattus norvegicus) (P08482 whole entry, looked up): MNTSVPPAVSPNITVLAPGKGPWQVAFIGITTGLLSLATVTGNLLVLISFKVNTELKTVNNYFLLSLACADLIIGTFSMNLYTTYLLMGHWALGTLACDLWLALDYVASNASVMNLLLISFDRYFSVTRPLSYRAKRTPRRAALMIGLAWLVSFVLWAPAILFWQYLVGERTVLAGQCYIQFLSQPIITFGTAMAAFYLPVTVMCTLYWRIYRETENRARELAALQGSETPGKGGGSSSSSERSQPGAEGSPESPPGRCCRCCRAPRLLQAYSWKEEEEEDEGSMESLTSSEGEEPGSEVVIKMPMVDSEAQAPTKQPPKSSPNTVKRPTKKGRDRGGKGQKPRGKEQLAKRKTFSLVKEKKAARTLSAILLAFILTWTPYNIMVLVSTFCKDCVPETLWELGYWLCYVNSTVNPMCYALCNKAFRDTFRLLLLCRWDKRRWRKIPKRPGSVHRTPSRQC
(In qHTS, concentration-response curves come from the screen itself.)

Test [9] concerns the target Pyruvate kinase (Leishmania mexicana) (UniProt Q27686). The test can be described thus: qHTS Validation Assay for Inhibitors of Leishmania Mexicana Pyruvate Kinase (AID 945).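 Further: 0% = DMSO only neutral control wells.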 The essentials:
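Substrate mix (0.5 mM PEP, 0.1 mM ADP, 7 mM MgCl2, 50 mM KCl, pH 7.2 imidazole) received compound by pin tool, then 0.2 nM LmPYK E451W. After 1 h at room temperature, PKLight was added and luminescence measured.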

The target in test [10] is Pyruvate kinase PKM (Homo sapiens) (UniProt P14618). Put plainly: qHTS Assay for Activators of Human Muscle Pyruvate Kinase (AID 954; active means well fitted curve in the direction sought with a large enough effect, not every such curve was filed as active;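 further: 0% = uninhibited enzyme and -100% = no enzyme or full thiadiazolimine inhibition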). The essentials: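 ATP production by PKM2 detected via luciferase luminescence after 1 h room-temperature reaction (0.1 nM enzyme, PEP at Km 0.5 mM, ADP 0.1 mM, pH 7.2 imidazole buffer). Inhibition scaled to no-enzyme control; activation referenced to 0.3 nM enzyme wells.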
Sequence of Pyruvate kinase PKM (Homo sapiens) (P14618 whole entry, looked up): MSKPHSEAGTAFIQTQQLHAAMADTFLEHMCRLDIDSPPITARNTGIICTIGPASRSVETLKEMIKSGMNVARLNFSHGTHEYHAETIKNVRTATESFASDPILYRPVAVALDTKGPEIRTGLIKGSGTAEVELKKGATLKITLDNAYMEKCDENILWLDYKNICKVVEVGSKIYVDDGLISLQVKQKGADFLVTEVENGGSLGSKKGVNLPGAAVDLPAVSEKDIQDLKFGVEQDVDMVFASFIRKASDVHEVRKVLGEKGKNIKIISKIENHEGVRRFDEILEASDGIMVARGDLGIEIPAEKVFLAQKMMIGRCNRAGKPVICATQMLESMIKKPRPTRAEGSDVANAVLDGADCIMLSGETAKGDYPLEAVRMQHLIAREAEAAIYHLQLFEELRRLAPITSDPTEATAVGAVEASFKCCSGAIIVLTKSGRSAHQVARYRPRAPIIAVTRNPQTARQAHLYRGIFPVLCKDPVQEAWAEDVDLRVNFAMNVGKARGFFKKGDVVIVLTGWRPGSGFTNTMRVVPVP

Test [11] deals with Alpha-galactosidase A (Homo sapiens) (UniProt P06280). The test can be described thus: Counterscreen for Glucocerebrosidase Inhibitors: qHTS Assay for Human alpha-Galactosidase at pH 4.5 (AID 992). Further: 0% is about no effect. The essentials:
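Fluorogenic 1536-well qHTS at pH 4.5 (citrate, Tween-20): 2 nM enzyme, 80 uM 4-MU-alpha-galactoside, 20 min room temperature, NaOH/glycine stop. Titration 0.7 nM to 77 uM, data normalized to no-enzyme and full-activity controls, Hill-fitted AC50.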
(The purpose of a counterscreen is to sort out artefacts and off-target activity.)

Test [12] deals with alpha-glucosidase (Oryza sativa, rice) (UniProt Q653V4). Put plainly: Counterscreen for Glucocerebrosidase Inhibitors: qHTS Assay for Rice alpha-Glucosidase at pH 5.0 (AID 997).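 Further: 0% = full activity with enzyme and -100% = basal without enzyme.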 The gist of the method: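 Endpoint fluorogenic assay at pH 5.0: compounds (0.7 nM to 77 uM) titrated against 4 nM rice enzyme and 400 uM 4-MU-alpha-glucoside for 20 min at room temperature; NaOH/glycine stop, read ex 365/em 440 nm, Hill-fitted AC50.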

The target in test [13] is DNA repair nuclease/redox regulator APEX1 (Homo sapiens) (UniProt P27695). The test can be described thus: qHTS Validation Assay for Inhibitors of the Human Apurinic/apyrimidinic Endonuclease 1 (APE1) (AID 1705;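 further: TAMRA fluorescence gain over two minutes as APE1 cuts a quenched THF abasic duplex; series mostly up to about 57 µM; on the % scale 0 is the no-effect control and ±100 the full control effect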). The essentials:
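qHTS, 1536-well. APE1 + cpd 15 min RT → 50 nM TAMRA/BHQ-2 THF-abasic dsDNA substrate → kinetic fluorescence, 3 reads/60 s; delta(read3−read1) = reaction progress. No-enzyme buffer = negative control.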

A short description of test [14]: Counterscreen for APE1 Inhibitors: Fluorescent Dye Displacement Validation Assay (AID 1707).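 Further: plate controls were ThO with dsDNA and no compound for no effect and ThO without dsDNA for full effect.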 The gist of the method: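 Counterscreen flags promiscuous DNA binders: compounds displacing ThO from duplex DNA (abasic THF site, 50 nM) reduce 540 nm emission (480 nm excitation). ThO 250 nM final; Tris-HCl pH 7.5 with NaCl, MgCl2 and Tween-20.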
The nature of test [15]: qHTS for differential inhibitors of proliferation of Plasmodium falciparum line 7G8 (AID 1815).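 Further: potency means the concentration at half of the fitted maximal effect; parasite growth measured after three days of incubation.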
Test [16] is described as follows: qHTS for differential inhibitors of proliferation of Plasmodium falciparum line GB4 (AID 1816).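 Further: potency means the concentration at half of the fitted maximal effect; parasite growth measured after 72 h incubation.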 Conditions: Potency: Plasmodium falciparum GB4 proliferation inhibition.
Test [17] deals with Ferritin light chain (Equus caballus) (UniProt P02791). The test can be described thus: qHTS Validation Assay for Identification of Novel General Anesthetics (AID 2323). Further: series mostly up to about 77 µM; on the % scale 0 is the no-effect control and ±100 the full control effect. The gist of the method: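 Fluorescence at 535 nm (excitation 380 nm) reported loss of 1-AMA binding to horse-spleen apoferritin (10 uM) in PBS with 50% saturated 1-aminoanthracene, after 10 min room-temperature incubation with compound; values from Hill fits of normalized response.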
Sequence of Ferritin light chain (Equus caballus) (P02791 2-175 limits assumed): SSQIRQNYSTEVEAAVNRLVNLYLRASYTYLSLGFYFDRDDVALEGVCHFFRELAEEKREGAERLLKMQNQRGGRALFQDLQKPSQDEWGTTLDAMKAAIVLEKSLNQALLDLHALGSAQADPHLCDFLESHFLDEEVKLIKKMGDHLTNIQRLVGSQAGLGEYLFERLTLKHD

Test [18] concerns the target ATP-dependent DNA helicase Q1 (Homo sapiens) (UniProt P46063). The test can be described thus: qHTS Validation Assay for Inhibitors of RecQ-Like Dna Helicase 1 (RECQ1) (AID 2353).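 Further: plate controls were DMSO vehicle for no effect and enzyme-free control for full effect.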 The gist of the method: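 RECQ1T1 50 nM; forked duplex (20 bp + 30-nt ss tails) 200 nM, ATP 2 mM final; pH 8.0, 2 mM MgCl2, 2.5 ug/ml poly(dI-dC); 15 min compound preincubation; discontinuous kinetic read over 2 h at RT.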

The target in test [19] is M-phase phosphoprotein 8 (Homo sapiens) (UniProt Q99549). The test can be described thus: qHTS Validation Assay for Inhibitors for MPP8 Chromodomain Interactions with Methylated Histone Tails (AID 488949). Further: potency means the concentration at half of the fitted maximal effect; nearly all actives have a fitted effect of over 55% in size. The gist of the method:
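50 nM MPP8 + 50 nM b-H3K9me3 peptide, PBS pH 7.4/0.01% Tween-20, 30 min RT; + cpd 30 min RT; + AlphaScreen donor/Ni-chelate acceptor beads 10 ug/mL final, 30 min dark; luminescence read.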

Test [20] concerns the target Thyrotropin receptor (Homo sapiens) (UniProt P16473). The test can be described thus: qHTS Assay for Antagonists of the Thyroid Stimulating Hormone Receptor (AID 488980). Further: series mostly up to about 58 µM; 0% is about no effect. The gist of the method: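 Readout is cAMP by HTRF competition between cellular cAMP and cAMP-d2 for a cryptate-labelled antibody. Antagonism was assessed in TSHR-transfected HEK293 cells stimulated with 4 nM TSH (EC80, final) in the presence of RO 20-1724.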

Test [21] deals with Thyrotropin-releasing hormone receptor (Homo sapiens) (UniProt P34981). Put plainly: qHTS for Small Molecule Agonists and Allosteric Enhancers of Human TRH Receptor: Validation Screen for Agonists (AID 493127;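 active means calcium activation more than 3 SD above the typical response in the agonist read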;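 further: intracellular calcium rise by fluo-8 fluorescence before TRH EC20 addition; 0% is about no effect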). As to conditions: TRH receptor agonist cell assay; at 2 µM; active compounds read high. The gist of the method: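 Compounds are added by online pintool to dye-loaded TRHR cells while fluorescence is recorded every second. A rise in calcium signal during the agonist read marks activation; a later 10 nM TRH addition (EC20) serves the separate enhancer mode.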
Sequence of Thyrotropin-releasing hormone receptor (Homo sapiens) (P34981 whole entry, looked up): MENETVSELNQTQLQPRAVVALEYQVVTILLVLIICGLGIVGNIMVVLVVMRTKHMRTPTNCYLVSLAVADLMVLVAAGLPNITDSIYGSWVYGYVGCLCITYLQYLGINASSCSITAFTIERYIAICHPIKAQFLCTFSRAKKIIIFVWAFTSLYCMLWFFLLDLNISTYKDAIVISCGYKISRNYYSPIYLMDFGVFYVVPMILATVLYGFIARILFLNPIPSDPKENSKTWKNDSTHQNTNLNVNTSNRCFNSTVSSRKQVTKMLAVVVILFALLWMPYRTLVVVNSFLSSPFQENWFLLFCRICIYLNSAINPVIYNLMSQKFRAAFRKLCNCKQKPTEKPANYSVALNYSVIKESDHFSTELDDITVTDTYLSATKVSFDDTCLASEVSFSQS

For test [22], the target named is Galactokinase (Homo sapiens) (UniProt P51570). Put plainly: qHTS Validation Assay for Inhibitors of Human Galactokinase (GALK) (AID 493189). Further: 0% is about no effect. The gist of the method:
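5 nM GALK / 100 uM galactose / 35 uM ATP, 20 mM HEPES pH8.0, 5 mM MgCl2, 60 mM NaCl, 1 mM DTT, 0.01% BSA (final). RT 1 h; Kinase-Glo Plus luminescence.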

The nature of test [23]: Validation screen for small molecules that induce DNA re-replication in SW480 colon adenocarcinoma cells (AID 504364). Further: 0% is about no effect. The gist of the method:
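Image-based qHTS: compounds were incubated with SW480 cells for 48 hr, nuclei stained with Hoechst, and per-nucleus fluorescence intensity scanned to flag cells with excess DNA content.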

Test [24] deals with Rap guanine nucleotide exchange factor 3 (Homo sapiens) (UniProt O95398). The test can be described thus: Counterscreen qHTS for agonist of cAMP-regulated guanine nucleotide exchange factor 3 (EPAC1) (AID 1645889). Further: potency means the concentration at half of the fitted maximal effect; nearly all actives have a fitted effect of over 40% in size. The gist of the method:
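Rap1B-BODIPY-GDP 250 nM + GDP 50 uM; cpds 7-pt, final 9.74 nM–152 uM (activator mode) or from 7.32 nM upwards (inhibitor mode); RT; FI 480/540 nm at 5 and 30 min, then ± cAMP, reread.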

For test [25], the target named is Endonuclease 4 (Escherichia coli (strain K12)) (UniProt P0A6C1). The test can be described thus: Counterscreen for APE1 Inhibitors: qHTS Validation Assay for Inhibitors of Endonuclease IV (AID 1708). Further: on the % scale 0 is the no-effect control and ±100 the full control effect. The essentials:
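Incision of a double-stranded 50 nM TAMRA/BHQ-2 abasic substrate was followed kinetically (525/598 nm, reads every 60 s) after 15 min enzyme–compound preincubation with 2 nM EndoIV in pH 7.5 Tris buffer with MgCl2, DTT and Tween-20; concentration-response format.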

Test [26] in a line: qHTS for differential inhibitors of proliferation of Plasmodium falciparum line 3D7 (AID 1876). Further: potency means the concentration at half of the fitted maximal effect.
The nature of test [27]: qHTS for differential inhibitors of proliferation of Plasmodium falciparum line Dd2 (AID 1882).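 Further: series mostly up to about 29 µM; plate controls were DMSO vehicle for no effect and 0.29 µM artemisinin for full effect; nearly all actives have a fitted effect of over 65% in size.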 As to conditions: Potency: Plasmodium falciparum Dd2 proliferation inhibition. The essentials:
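SYBR Green DNA fluorescence (ex 485, em 535 nm) after overnight lysis quantifies parasite growth; compound exposure lasted 72 h at 37 C on infected red cells at 2.5% hematocrit, 0.3% parasitemia (final). Artemisinin 0.29 uM and vehicle wells define normalization.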

A short description of test [28]: Quantitative high throughput screen for delayed death inhibitors of the malarial parasite plastid, 96 hour incubation (AID 488745). Further: potency means the concentration at half of the fitted maximal effect; nearly all actives have a fitted effect of over 70% in size. The gist of the method:
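Readout is firefly luciferase luminescence from an integrated reporter in P. falciparum; lower signal marks inhibited growth. Cultures at 2% hematocrit and 0.1% parasitemia were treated with compound across two generations (96 h, 37 C, 5% CO2).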

Test [29] has as its target Transient receptor potential cation channel subfamily V member 1 (Homo sapiens) (UniProt Q8NER1). The test can be described thus: HTS Assay for Compounds that Act as Enhancers of the Vanilloid Receptor 1 (AID 488979). Further: 0% is about no effect. The essentials:
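Calcium influx kinetics via Fluo-8 (480/520 nm) in TRPV1-expressing cells, 2000/well cultured overnight at 35.5C. Compound-alone read 3 min (agonist phase), followed by EC20 capsaicin challenge for 2 min (enhancer phase).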

For test [30], the target named is Voltage-gated inwardly rectifying potassium channel KCNH2 (Homo sapiens) (UniProt Q12809). The test can be described thus: qHTS Assay for Small Molecule Inhibitors of the Human hERG Channel Activity (AID 588834).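 Further: top concentration of the series differs between compounds; on the % scale 0 is the no-effect control and ±100 the full control effect; lower thallium flux fluorescence means stronger hERG block; nearly all actives have a fitted effect of over 50% in size.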 The essentials: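 Step 1: BacMam hERG transduction of U2OS, 4 hrs RT. Step 2: overnight 37 °C, plate 2000 cells/well, 4 hr. Step 3: FluxOR load, compound 10 min, stimulate, read fluorescence.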

Sequence of Galactokinase (Homo sapiens) (P51570 whole entry, looked up): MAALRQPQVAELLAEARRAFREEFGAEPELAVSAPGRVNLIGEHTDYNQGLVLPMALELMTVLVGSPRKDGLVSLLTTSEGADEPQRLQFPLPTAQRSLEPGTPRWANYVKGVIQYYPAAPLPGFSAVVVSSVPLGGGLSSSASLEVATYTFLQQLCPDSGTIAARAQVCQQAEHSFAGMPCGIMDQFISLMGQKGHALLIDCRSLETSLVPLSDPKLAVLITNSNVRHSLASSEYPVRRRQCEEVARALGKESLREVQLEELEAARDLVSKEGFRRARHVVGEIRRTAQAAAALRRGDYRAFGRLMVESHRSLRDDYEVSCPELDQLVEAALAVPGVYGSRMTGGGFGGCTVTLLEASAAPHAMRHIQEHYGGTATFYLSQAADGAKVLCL
Sequence of Thyrotropin receptor (Homo sapiens) (P16473 whole entry, looked up): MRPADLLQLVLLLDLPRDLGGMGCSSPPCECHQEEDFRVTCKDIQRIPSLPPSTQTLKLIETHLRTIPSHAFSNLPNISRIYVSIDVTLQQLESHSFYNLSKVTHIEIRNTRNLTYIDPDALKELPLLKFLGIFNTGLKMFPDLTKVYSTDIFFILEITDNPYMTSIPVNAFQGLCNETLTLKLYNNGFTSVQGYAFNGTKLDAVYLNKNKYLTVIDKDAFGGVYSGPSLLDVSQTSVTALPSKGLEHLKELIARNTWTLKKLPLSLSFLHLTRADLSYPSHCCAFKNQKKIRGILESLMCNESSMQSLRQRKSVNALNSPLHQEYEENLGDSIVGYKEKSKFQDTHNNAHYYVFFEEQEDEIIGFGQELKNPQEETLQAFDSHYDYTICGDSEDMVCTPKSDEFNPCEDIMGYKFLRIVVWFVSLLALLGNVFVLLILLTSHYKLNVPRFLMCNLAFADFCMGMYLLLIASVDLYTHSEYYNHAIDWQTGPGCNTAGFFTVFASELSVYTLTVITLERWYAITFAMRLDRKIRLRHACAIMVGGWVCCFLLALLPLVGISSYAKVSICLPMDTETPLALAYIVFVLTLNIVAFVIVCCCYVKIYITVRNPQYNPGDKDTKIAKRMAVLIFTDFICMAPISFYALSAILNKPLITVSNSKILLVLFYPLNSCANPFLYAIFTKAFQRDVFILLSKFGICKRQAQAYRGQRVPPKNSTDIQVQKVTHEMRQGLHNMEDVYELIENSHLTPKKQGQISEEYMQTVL
Sequence of ATP-dependent DNA helicase Q1 (Homo sapiens) (P46063 whole entry, looked up): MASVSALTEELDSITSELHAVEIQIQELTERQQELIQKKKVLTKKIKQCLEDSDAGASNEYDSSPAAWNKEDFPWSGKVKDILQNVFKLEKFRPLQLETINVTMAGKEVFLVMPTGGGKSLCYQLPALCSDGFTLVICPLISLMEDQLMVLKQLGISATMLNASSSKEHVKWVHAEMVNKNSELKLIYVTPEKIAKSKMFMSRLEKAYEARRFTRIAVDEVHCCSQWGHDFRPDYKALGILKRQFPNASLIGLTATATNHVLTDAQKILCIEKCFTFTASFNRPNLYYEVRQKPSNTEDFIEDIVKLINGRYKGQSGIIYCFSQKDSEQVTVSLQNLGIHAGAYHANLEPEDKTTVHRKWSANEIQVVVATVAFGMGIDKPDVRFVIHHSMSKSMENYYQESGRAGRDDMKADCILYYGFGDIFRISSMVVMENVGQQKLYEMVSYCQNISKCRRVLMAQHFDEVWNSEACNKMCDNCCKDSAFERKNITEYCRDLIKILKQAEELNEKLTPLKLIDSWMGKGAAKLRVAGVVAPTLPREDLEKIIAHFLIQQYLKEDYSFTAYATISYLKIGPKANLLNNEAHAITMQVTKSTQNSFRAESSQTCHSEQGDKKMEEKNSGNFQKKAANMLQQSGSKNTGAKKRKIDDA
Sequence of Glucocorticoid receptor (Homo sapiens) (P04150 whole entry, looked up, the tested form may be a part): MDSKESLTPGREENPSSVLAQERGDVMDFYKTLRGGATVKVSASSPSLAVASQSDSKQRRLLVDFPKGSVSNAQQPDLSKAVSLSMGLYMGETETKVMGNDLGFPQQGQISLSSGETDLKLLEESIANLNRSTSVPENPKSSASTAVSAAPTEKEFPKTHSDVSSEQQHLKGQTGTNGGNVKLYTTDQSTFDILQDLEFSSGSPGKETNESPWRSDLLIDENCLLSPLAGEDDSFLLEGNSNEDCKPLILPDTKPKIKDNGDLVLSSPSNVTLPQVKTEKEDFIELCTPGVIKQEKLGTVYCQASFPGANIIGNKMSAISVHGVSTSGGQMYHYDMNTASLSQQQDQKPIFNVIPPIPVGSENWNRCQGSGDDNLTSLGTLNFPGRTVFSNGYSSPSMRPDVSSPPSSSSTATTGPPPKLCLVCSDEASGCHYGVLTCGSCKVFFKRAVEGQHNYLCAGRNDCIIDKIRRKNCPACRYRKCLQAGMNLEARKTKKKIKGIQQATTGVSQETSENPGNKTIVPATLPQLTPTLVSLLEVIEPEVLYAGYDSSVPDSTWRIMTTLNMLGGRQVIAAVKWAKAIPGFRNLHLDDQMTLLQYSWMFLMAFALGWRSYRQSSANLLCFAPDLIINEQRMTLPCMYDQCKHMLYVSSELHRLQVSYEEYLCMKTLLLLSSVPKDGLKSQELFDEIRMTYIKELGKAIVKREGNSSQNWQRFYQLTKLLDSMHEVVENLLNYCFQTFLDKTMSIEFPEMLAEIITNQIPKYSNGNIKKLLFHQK
Sequence of Guanine nucleotide-binding protein G(i) subunit alpha-1 (Homo sapiens) (P63096 whole entry, looked up): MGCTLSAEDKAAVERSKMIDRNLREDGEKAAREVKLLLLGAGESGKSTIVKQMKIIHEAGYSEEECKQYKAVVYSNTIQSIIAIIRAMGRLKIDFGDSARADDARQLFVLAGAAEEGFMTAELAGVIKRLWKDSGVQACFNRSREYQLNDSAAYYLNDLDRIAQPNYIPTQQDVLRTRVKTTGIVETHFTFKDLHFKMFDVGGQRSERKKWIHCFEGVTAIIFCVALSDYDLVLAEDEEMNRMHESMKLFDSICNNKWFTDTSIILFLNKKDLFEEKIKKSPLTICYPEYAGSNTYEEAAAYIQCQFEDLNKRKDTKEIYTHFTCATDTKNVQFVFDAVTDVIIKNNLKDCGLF
Sequence of Pyruvate kinase (Leishmania mexicana) (Q27686 2-499 E452W): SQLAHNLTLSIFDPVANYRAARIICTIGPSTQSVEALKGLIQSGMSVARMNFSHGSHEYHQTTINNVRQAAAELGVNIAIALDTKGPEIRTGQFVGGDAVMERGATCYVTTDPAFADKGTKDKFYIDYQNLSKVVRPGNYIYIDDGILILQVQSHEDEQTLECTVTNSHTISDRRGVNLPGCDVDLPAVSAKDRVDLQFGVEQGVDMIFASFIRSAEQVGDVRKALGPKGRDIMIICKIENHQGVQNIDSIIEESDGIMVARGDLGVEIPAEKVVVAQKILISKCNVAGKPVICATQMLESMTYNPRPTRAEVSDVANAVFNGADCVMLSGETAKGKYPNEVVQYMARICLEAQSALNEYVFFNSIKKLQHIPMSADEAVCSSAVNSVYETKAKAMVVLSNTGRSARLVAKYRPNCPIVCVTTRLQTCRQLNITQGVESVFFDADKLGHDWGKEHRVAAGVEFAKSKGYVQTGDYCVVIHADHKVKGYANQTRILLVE

As for `CC(C)C[C@H](N)CSSC[C@@H](N)CC(C)C`, the outcome in test [1], in test [9], in [10], in test [11], in [12] and in test [14] was inactive. In addition, the call in test [17], in test [18], in test [20] and in [22] was inactive. For the same molecule, the Potency was > 46 µM in [2]; > 46 µM in [3]; 12.6 µM (active) in test [7]; 14.1 µM (active) in test [15]; 10 µM (active) in [16]; 50.1 µM (active) in test [19]. Besides, the Potency entry in test [4], in [5], in [6], in test [8], in test [13] and in test [23] was “inactive” throughout. The activation in test [21] is 6.19%.
As for `COc1ccc(C(=O)Nc2ccccc2C(=O)O)cc1NC(=O)C(c1ccccc1)c1ccccc1`, the Potency in test [24] was 112 µM (active).
Regarding `Nc1nc(Cl)nc2c1ncn2[C@@H]1O[C@H](CO)[C@H](O)[C@H]1O`, the call in test [14], in test [17], in [18], in [29], in test [20] and in test [22] was inactive. Also, the Potency result in test [25], in test [27], in [23] and in test [30] was “inactive” in each case. The Potency in test [16] was 11.2 µM (active); in [26], 7.08 µM (active); in [28] it was 5.22 µM (active). Also, the activation in [21] is 1.31%.
